Data published in PubChem BioAssay AID1159580 (chemical genetic matrix, 2015).
Hit rate of the full screen: of about 5,500 compounds, about 2,000 (36%) were called active. Inconclusive results (about 18%) are left out. Rule as the data show it: active = normalized growth mostly below about 0.91 (no sharp cut-off); inconclusive = no clear call, values can overlap the other calls; inactive = mostly above about 0.92. The list shows a part of the results.

Experiment: chemical genetic growth profiling, strain panel (AID 1159580);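 also: tested at 20 µM; growth read once vehicle control cultures reached saturation at 30 °C; 1 = growth at the plate median or of vehicle wells; lower values mean less growth of the strain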
Settings: growth OD
[1] = S. cerevisiae deletion strains, locus YAL013W, strain DEP1, hits give low values
[2] = S. cerevisiae deletion strains, locus YBR229C, strain ROT2, hits give low values
[3] = S. cerevisiae deletion strains, locus YDL101C, strain DUN1, hits give low values
[4] = S. cerevisiae deletion strains, locus YDL134C, strain PPH21, hits give low values
[5] = S. cerevisiae deletion strains, locus YDR150W, strain NUM1, hits give low values
[6] = S. cerevisiae deletion strains, locus YEL061C, strain CIN8, hits give low values
[7] = S. cerevisiae deletion strains, locus YGR078C, strain PAC10, hits give low values
[8] = S. cerevisiae deletion strains, locus YGR229C, strain SMI1, hits give low values
[9] = S. cerevisiae deletion strains, locus YHR030C, strain SLT2, hits give low values
[10] = S. cerevisiae deletion strains, locus YHR087W, strain rtc3, hits give low values
[11] = S. cerevisiae deletion strains, locus YJR043C, strain POL32, hits give low values
[12] = S. cerevisiae deletion strains, locus YJR075W, strain HOC1, hits give low values
[13] = S. cerevisiae deletion strains, locus YLR039C, strain RIC1, hits give low values
[14] = S. cerevisiae deletion strains, locus YLR058C, strain SHM2 (second series), hits give low values
[15] = S. cerevisiae deletion strains, locus YLR085C, strain ARP6, hits give low values
[16] = S. cerevisiae deletion strains, locus YLR262C, strain YPT6, hits give low values
[17] = S. cerevisiae deletion strains, locus YML094W, strain GIM5, hits give low values
[18] = S. cerevisiae deletion strains, locus YMR219W, strain ESC1, hits give low values
[19] = S. cerevisiae deletion strains, locus YMR263W, strain SAP30, hits give low values
[20] = S. cerevisiae deletion strains, locus YNL153C, strain GIM3, hits give low values
[21] = S. cerevisiae deletion strains, locus YNL298W, strain CLA4 (second series), hits give low values
[22] = S. cerevisiae deletion strains, locus YNL322C, strain KRE1, hits give low values
[23] = S. cerevisiae deletion strains, locus YNR030W, strain Alg12, hits give low values
[24] = S. cerevisiae deletion strains, locus YPL055C, strain LGE1, hits give low values
[25] = S. cerevisiae deletion strains, locus YPL241C, strain CIN2, hits give low values
[26] = S. cerevisiae deletion strains, locus YPR135W, strain CTF4, hits give low values

Measured: normalized growth

CCN1CN=C(SCc2ccc(C)cc2)NC1
inactive: [1] 0.986 | [2] 0.992 | [3] 0.991 | [4] 1 | [5] 0.932 | [6] 0.997 | [7] 0.983 | [8] 1 | [9] 0.915 | [10] 0.968 | [11] 0.976 | [12] 0.986 | [13] 0.977 | [14] 0.977 | [15] 0.997 | [16] 0.974 | [17] 0.998 | [18] 0.994 | [19] 0.974 | S. cerevisiae deletion strains, locus YMR307W, strain GAS1, hits give low values 1.05 | [20] 0.98 | [21] 0.975 | [22] 0.994 | [23] 0.986 | [24] 0.947 | [25] 0.978 | [26] 0.904

COc1cc(NC(=S)Nc2ccccc2OC(F)(F)F)cc(C(F)(F)F)c1
active: [9] 0.824
inactive: S. cerevisiae deletion strains, locus YAR019C, strain CDC15, hits give low values 0.969 | S. cerevisiae deletion strains, locus YBL105C, strain PKC1, hits give low values 0.977 | S. cerevisiae deletion strains, locus YBR135W, strain CKS1, hits give low values 0.977 | S. cerevisiae deletion strains, locus YBR136W, strain MEC1, hits give low values 0.975 | S. cerevisiae deletion strains, locus YBR160W, strain CDC28, hits give low values 0.972 | S. cerevisiae deletion strains, locus YDL017W, strain CDC7, hits give low values 0.982 | S. cerevisiae deletion strains, locus YDL028C, strain MPS1, hits give low values 0.962 | [3] 0.99 | S. cerevisiae deletion strains, locus YDL108W, strain KIN28, hits give low values 0.965 | S. cerevisiae deletion strains, locus YDL132W, strain cdc53, hits give low values 0.974 | S. cerevisiae deletion strains, locus YDL214C, strain PRR2, hits give low values 0.937 | S. cerevisiae deletion strains, locus YDR052C, strain DBF4, hits give low values 0.991 | S. cerevisiae deletion strains, locus YDR054C, strain cdc34, hits give low values 0.975 | S. cerevisiae deletion strains, locus YDR226W, strain ADK1, hits give low values 0.977 | S. cerevisiae deletion strains, locus YDR477W, strain SNF1, hits give low values 0.945 | S. cerevisiae deletion strains, locus YER123W, strain YCK3, hits give low values 0.931 | S. cerevisiae deletion strains, locus YER133W, strain GLC7, hits give low values 0.948 | S. cerevisiae deletion strains, locus YFL009W, strain cdc4, hits give low values 0.967 | S. cerevisiae deletion strains, locus YFL029C, strain CAK1, hits give low values 0.962 | S. cerevisiae deletion strains, locus YFR003C, strain YPI1, hits give low values 0.987 | S. cerevisiae deletion strains, locus YFR019W, strain FAB1, hits give low values 0.983 | S. cerevisiae deletion strains, locus YFR028C, strain CDC14, hits give low values 0.969 | S. cerevisiae deletion strains, locus YGR040W, strain KSS1, hits give low values 0.951 | S. cerevisiae deletion strains, locus YGR052W, strain FMP48, hits give low values 0.994 | S. cerevisiae deletion strains, locus YGR092W, strain DBF2, hits give low values 0.962 | S. cerevisiae deletion strains, locus YHR079C, strain IRE1, hits give low values 0.985 | S. cerevisiae deletion strains, locus YHR082C, strain KSP1, hits give low values 0.972 | S. cerevisiae deletion strains, locus YHR205W, strain SCH9, hits give low values 0.922 | S. cerevisiae deletion strains, locus YIL147C, strain SLN1, hits give low values 0.961 | S. cerevisiae deletion strains, locus YJL095W, strain BCK1, hits give low values 0.956 | S. cerevisiae deletion strains, locus YJL128C, strain PBS2, hits give low values 0.929 | S. cerevisiae deletion strains, locus YJL157C, strain FAR1, hits give low values 0.962 | S. cerevisiae deletion strains, locus YJR016C, strain ILV3, hits give low values 0.989 | S. cerevisiae deletion strains, locus YJR066W, strain TOR1 (second series), hits give low values 1 | S. cerevisiae deletion strains, locus YJR066W, strain TOR1, hits give low values 0.926 | S. cerevisiae deletion strains, locus YKL048C, strain ELM1, hits give low values 0.971 | S. cerevisiae deletion strains, locus YKL067W, strain YNK1, hits give low values 0.926 | S. cerevisiae deletion strains, locus YKL101W, strain HSL1, hits give low values 0.937 | S. cerevisiae deletion strains, locus YKL193C, strain SDS22, hits give low values 0.977 | S. cerevisiae deletion strains, locus YKL203C, strain TOR2, hits give low values 1.03 | S. cerevisiae deletion strains, locus YLR113W, strain HOG1, hits give low values 0.886 | S. cerevisiae deletion strains, locus YLR133W, strain CKI1, hits give low values 0.96 | S. cerevisiae deletion strains, locus YLR403W, strain SFP1, hits give low values 0.968 | S. cerevisiae deletion strains, locus YML070W, strain DAK1, hits give low values 0.94 | S. cerevisiae deletion strains, locus YMR001C, strain CDC5, hits give low values 0.959 | S. cerevisiae deletion strains, locus YMR205C, strain PFK2 (second series), hits give low values 0.962 | S. cerevisiae deletion strains, locus YMR277W, strain FCP1, hits give low values 0.954 | S. cerevisiae deletion strains, locus YNL006W, strain LST8, hits give low values 0.978 | S. cerevisiae deletion strains, locus YNL020C, strain ARK1, hits give low values 0.965 | S. cerevisiae deletion strains, locus YNL161W, strain CBK1, hits give low values 0.977 | S. cerevisiae deletion strains, locus YNL183C, strain NPR1, hits give low values 1.01 | S. cerevisiae deletion strains, locus YNL207W, strain RIO2, hits give low values 0.985 | S. cerevisiae deletion strains, locus YNL222W, strain SSU72, hits give low values 0.965 | S. cerevisiae deletion strains, locus YNL307C, strain MCK1 (second series), hits give low values 0.956 | S. cerevisiae deletion strains, locus YOL078W, strain AVO1, hits give low values 0.97 | S. cerevisiae deletion strains, locus YOL136C, strain PFK27, hits give low values 0.935 | S. cerevisiae deletion strains, locus YOR061W, strain CKA2, hits give low values 0.962 | S. cerevisiae deletion strains, locus YOR119C, strain RIO1, hits give low values 0.964 | S. cerevisiae deletion strains, locus YOR231W, strain MKK1, hits give low values 0.945 | S. cerevisiae deletion strains, locus YOR329C, strain SCD5, hits give low values 0.99 | S. cerevisiae deletion strains, locus YPL031C, strain PHO85, hits give low values 0.957 | S. cerevisiae deletion strains, locus YPL153C, strain RAD53, hits give low values 0.952 | S. cerevisiae deletion strains, locus YPL204W, strain HRR25, hits give low values 0.957 | S. cerevisiae deletion strains, locus YPL209C, strain IPL1, hits give low values 0.976 | S. cerevisiae deletion strains, locus YPL256C, strain CLN2, hits give low values 0.927 | S. cerevisiae deletion strains, locus YPR025C, strain CCL1, hits give low values 0.984 | S. cerevisiae deletion strains, locus YPR106W, strain ISR1, hits give low values 0.974 | S. cerevisiae deletion strains, locus YPR111W, strain DBF20, hits give low values 0.953 | S. cerevisiae deletion strains, strain NNK1, hits give low values 0.974 | S. cerevisiae deletion strains, strain TSCII, hits give low values 0.97

COc1cc(NC(=O)NS(=O)(=O)c2ccc(C)cc2)cc(C(F)(F)F)c1
inactive: [1] 0.991 | [2] 0.995 | S. cerevisiae deletion strains, locus YCL061C, strain MRC1, hits give low values 0.987 | [3] 0.99 | [4] 1 | [5] 0.91 | [6] 1.02 | [7] 0.995 | [8] 0.996 | [9] 1.1 | [10] 0.994 | [11] 0.998 | [12] 0.965 | [13] 0.925 | [14] 0.999 | [15] 1.05 | [16] 0.907 | [17] 1.01 | [18] 0.997 | [19] 1 | [20] 0.995 | [21] 1.03 | [22] 0.986 | [23] 1.03 | S. cerevisiae deletion strains, locus YOL006C, strain TOP1, hits give low values 1.06 | [24] 0.966 | [25] 1.11 | [26] 1.02 | S. cerevisiae strains, strain wild type, hits give low values 1
